Results on 19 compounds are retold here after PubChem BioAssay (EPA / NIEHS).

Assay [1] is described as follows: ATG_CRE_CIS: Attagene CIS-FACTORIAL HepG2 Assay for human cAMP Responsive Element (CRE) binding protein 3 (AID 2282926). As to conditions: HepG2 CRE cis-reporter, Attagene multiplexed mRNA; actives raise or lower the signal. The method in brief:
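Endogenous CRE-binding activity in HepG2 is reported through a cis-regulated transfected reporter. Following a day of exposure, mRNA levels are determined by reverse transcription PCR and fluorescent fragment analysis; fits run in both directions versus DMSO.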

The target in assay [2] is CCAAT/enhancer-binding protein beta (Homo sapiens) (UniProt P17676). Briefly: ATG_C_EBP_CIS: Attagene CIS-FACTORIAL HepG2 Assay for human CCAAT/Enhancer Binding Protein (C/EBP) beta (AID 2282927). The conditions noted are these: HepG2 Attagene cis-factorial transcription factor reporter; actives raise or lower the signal. The method in brief:
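Endogenous C/EBPb-driven reporter transcripts measured in transfected human HepG2 cells at 24 h via RT-PCR and capillary electrophoresis of labelled fragments. Activity fitted in both directions relative to DMSO baseline.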

A short description of assay [3]: ATG_CMV_CIS: Attagene CIS-FACTORIAL HepG2 Assay for human CMV (Internal Marker) (AID 2282928).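 Note: endpoint acts as a background internal control marker rather than a target.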 As to conditions: HepG2 CMV promoter reporter, transcription factor profiling; actives raise or lower the signal. In outline: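 CMV internal-marker background readout in transiently transfected HepG2 cells bearing cis-regulated reporter units. Reporter mRNA is measured 24 h after dosing by RT-PCR and capillary electrophoresis, with bidirectional fitting against DMSO.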

Assay [4] is described as follows: ATG_DR4_LXR_CIS: Attagene CIS-FACTORIAL HepG2 Assay for human Liver X Receptor (LXR), DR4 submotif (AID 2282929). As to conditions: HepG2 Attagene DR4 cis-reporter, mRNA transcription; actives raise or lower the signal. In outline:
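After transient transfection with multiplexed cis-promoter reporter units, HepG2 cells received test chemicals for 24 h. Reporter mRNA induction, detected by fluorescence after RT-PCR and capillary electrophoresis, was scored relative to DMSO.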

Assay [5] has as its target Aryl hydrocarbon receptor (Homo sapiens) (UniProt P35869). Briefly: ATG_Ahr_CIS: Attagene CIS-FACTORIAL HepG2 Assay for human Aryl Hydrocarbon Receptor (Ahr) (AID 2282930). As to conditions: HepG2 AhR cis-factorial reporter transcription; actives raise or lower the signal. In outline:
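Reporter mRNA levels, quantified by RT-PCR and fluorescent capillary electrophoresis, reflect endogenous AhR transcriptional activity in HepG2 cells carrying transfected cis-promoter reporter constructs. Readout at 24 h post-dose; gain or loss fitted against DMSO baseline.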

A short description of assay [6]: ATG_AP_2_CIS: Attagene CIS-FACTORIAL HepG2 Assay for human Activator Protein 2 (AP-2) (AID 2282932). As to conditions: HepG2 AP-2 cis-reporter, Attagene transcription factor profiling; actives raise or lower the signal. In outline: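 Step one: transient transfection of HepG2 with reporter transcription units. Step two: 24 h chemical exposure. Step three: RNA extraction, RT-PCR, labelled fragment analysis by capillary electrophoresis; DMSO serves as baseline.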

Assay [7] in a line: ATG_BRE_CIS: Attagene CIS-FACTORIAL HepG2 Assay for human Bone Morphogenetic Protein (BMP) Response Element (BRE) (AID 2282933). As to conditions: HepG2 BMP response element reporter, Attagene transcription factor profiling; actives raise or lower the signal. In outline:
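After a 24 h chemical treatment, transiently transfected HepG2 cells were lysed for RNA; reporter transcripts were quantified by fluorescent RT-PCR and capillary electrophoresis, normalised to DMSO.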

Assay [8] has as its target Retinoic acid receptor alpha (Homo sapiens) (UniProt P10276). Put plainly: ATG_DR5_RAR_CIS: Attagene CIS-FACTORIAL HepG2 Assay for human Retinoic Acid Receptor Alpha (RARE), DR5 submotif (AID 2282934).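 For AC50: reporter responds to endogenous RAR alpha beta and gamma in HepG2 not RARA alone.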 The conditions noted are these: HepG2 Attagene cis-factorial RARE DR5 reporter, mRNA; actives raise or lower the signal. The method in brief: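 Reporter transcripts from a DR5-regulated unit, measured via RT-PCR plus capillary electrophoresis, reflect endogenous RAR activity in transiently transfected human HepG2 liver cells. Exposure lasted 24 h; gain or loss of signal scored against DMSO.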

Assay [9] has as its target Transcription factor E2F1 (Homo sapiens) (UniProt Q01094). Put plainly: ATG_E2F_CIS: Attagene CIS-FACTORIAL HepG2 Assay for human E2F Transcription Factor 1 (AID 2282935). As to conditions: HepG2 Attagene cis-reporter, E2F reporter RNA transcripts; actives raise or lower the signal. In outline: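 Total RNA from 24 h-treated, reporter-transfected HepG2 cells undergoes DNase I treatment, oligo(dT) reverse transcription, PCR and 6-FAM primer extension before capillary electrophoresis.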

Assay [10] is described as follows: ATG_E_Box_CIS: Attagene CIS-FACTORIAL HepG2 Assay for human Enhancer Box (E-box) (AID 2282936). As to conditions: HepG2 E-box cis-reporter transcription, actives raise or lower the signal. The method in brief: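 DMSO served as negative control and baseline for bidirectional fitting. Human hepatoma HepG2 cells, transiently transfected with cis-reporter constructs, were dosed 24 h; reporter mRNA read by RT-PCR and capillary electrophoresis.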

Assay [11] is described as follows: ATG_AP_1_CIS: Attagene CIS-FACTORIAL HepG2 Assay for human Activator Protein 1 (AP-1) (AID 2282931). The conditions noted are these: HepG2 Attagene cis-factorial AP-1 reporter mRNA; actives raise or lower the signal. In outline:
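After 24 h incubation with test chemical, RNA from transfected HepG2 cells was reverse-transcribed, amplified, fluorescently labelled and digested before capillary electrophoresis. Reporters were driven by cis-regulatory promoters; activity fitted bidirectionally versus DMSO.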

One may read the AC50 as the concentration giving half of the maximal activity seen.

Activity calls are given as the source filed them. Rule for the calls: active = hit-call score of the fitted dose curve at least 0.9, where 1 is the maximum; inactive = score below 0.9.

Sequence of Retinoic acid receptor alpha (Homo sapiens) (P10276 whole entry, looked up): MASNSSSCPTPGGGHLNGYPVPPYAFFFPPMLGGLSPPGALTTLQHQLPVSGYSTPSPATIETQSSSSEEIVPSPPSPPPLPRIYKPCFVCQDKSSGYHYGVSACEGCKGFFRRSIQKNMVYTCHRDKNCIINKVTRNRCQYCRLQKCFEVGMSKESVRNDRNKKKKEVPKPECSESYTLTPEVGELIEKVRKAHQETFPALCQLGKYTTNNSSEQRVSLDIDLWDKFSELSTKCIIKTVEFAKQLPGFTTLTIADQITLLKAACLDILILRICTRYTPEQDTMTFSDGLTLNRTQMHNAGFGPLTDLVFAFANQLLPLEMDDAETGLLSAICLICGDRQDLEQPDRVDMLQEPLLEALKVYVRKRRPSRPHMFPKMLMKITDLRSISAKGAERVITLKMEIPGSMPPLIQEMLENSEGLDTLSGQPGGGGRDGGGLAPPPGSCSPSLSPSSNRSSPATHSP
Sequence of Aryl hydrocarbon receptor (Homo sapiens) (P35869 whole entry, looked up): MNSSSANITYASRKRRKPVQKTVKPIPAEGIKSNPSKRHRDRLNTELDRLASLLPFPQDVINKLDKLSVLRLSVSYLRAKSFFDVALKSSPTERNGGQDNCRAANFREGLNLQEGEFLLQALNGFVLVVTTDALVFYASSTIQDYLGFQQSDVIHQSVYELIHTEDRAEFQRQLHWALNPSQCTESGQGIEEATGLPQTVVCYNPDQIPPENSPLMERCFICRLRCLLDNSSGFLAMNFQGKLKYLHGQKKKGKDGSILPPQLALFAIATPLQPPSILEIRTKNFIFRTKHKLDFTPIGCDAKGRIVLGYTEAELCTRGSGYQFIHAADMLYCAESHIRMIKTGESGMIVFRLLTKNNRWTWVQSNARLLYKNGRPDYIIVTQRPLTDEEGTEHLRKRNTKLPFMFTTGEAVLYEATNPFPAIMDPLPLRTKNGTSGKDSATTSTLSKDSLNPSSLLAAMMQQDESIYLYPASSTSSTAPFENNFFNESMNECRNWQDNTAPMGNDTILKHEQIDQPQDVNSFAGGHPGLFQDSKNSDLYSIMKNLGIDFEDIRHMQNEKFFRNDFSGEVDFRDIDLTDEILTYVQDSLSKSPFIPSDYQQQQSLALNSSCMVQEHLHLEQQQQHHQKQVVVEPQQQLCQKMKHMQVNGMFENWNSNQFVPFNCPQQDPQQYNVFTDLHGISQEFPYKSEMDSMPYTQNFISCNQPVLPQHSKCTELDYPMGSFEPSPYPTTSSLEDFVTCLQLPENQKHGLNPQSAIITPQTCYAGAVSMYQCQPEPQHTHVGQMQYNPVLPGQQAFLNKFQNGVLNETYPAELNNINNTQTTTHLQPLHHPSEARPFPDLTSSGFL
Sequence of Transcription factor E2F1 (Homo sapiens) (Q01094 whole entry, looked up): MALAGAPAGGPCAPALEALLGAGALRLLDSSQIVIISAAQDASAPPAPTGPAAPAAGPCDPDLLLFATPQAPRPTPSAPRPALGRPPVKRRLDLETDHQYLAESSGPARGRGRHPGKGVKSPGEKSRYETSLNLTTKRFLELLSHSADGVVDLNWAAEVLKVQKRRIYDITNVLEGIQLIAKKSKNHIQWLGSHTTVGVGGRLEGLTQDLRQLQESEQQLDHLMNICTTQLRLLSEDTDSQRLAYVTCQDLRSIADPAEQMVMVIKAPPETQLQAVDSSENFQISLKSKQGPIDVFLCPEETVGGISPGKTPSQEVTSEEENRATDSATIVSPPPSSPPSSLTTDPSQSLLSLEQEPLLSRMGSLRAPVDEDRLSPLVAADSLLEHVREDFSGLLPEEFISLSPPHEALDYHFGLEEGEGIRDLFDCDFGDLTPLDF
Sequence of CCAAT/enhancer-binding protein beta (Homo sapiens) (P17676 whole entry, looked up, the tested form may be a part): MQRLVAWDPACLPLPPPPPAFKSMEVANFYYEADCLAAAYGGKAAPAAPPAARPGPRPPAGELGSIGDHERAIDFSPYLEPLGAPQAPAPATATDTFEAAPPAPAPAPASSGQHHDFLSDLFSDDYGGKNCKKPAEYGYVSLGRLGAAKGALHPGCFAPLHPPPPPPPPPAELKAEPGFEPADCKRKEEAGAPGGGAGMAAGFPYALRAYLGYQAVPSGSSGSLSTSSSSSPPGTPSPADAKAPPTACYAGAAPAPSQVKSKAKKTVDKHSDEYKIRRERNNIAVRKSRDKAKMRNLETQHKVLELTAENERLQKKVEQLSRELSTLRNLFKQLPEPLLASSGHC

For the compound `C#CCO`, the call in [1], in assay [2], in [3], in assay [4], in [5] and in assay [6] was inactive. Besides, the result in assay [7], in assay [8], in assay [9] and in [10] was inactive.
For `Oc1c(Br)cc(Br)cc1Br`, the call in assay [1], in [2], in assay [3], in [4] and in assay [8] was inactive. Moreover, the AC50 in assay [5] was 49.5 µM (active); in [7] it was 126 µM (active); in assay [10], 30.4 µM (active).
In the case of `CN(C1CCCCC1)C1CCCCC1`, the compound was called inactive in assay [1], in assay [2], in assay [3], in assay [4], in assay [5] and in [6]. Moreover, the call in assay [7], in assay [8], in assay [9] and in assay [10] was inactive.
On to `CCOC(=O)c1ccccc1S(=O)(=O)NC(=O)Nc1nc(Cl)cc(OC)n1`, for which the outcome in assay [1], in assay [2], in [3], in [4], in [5] and in assay [6] was inactive. Besides, the outcome in assay [7], in assay [8] and in [10] was inactive.
Turning to `O=[N+]([O-])c1ccc(Nc2ccccc2)cc1`, the compound was called inactive in assay [1], in assay [2], in assay [3], in [4], in [5] and in assay [6]. The compound was classed as inactive in assay [8], in [9] and in assay [10]. In [7], the concentration at half-maximal activity (AC50) is 163 µM (active).
Take `BrCC(Br)c1ccccc1` (centres undefined): the outcome in assay [1], in assay [2], in assay [3], in assay [5], in assay [11] and in assay [6] was inactive. For the same compound, the outcome in [7], in assay [8], in assay [9] and in assay [10] was inactive.
Consider `CNC(=O)N(C)c1nc2ccccc2s1`, for which the call in assay [1], in assay [2], in assay [3], in assay [4], in assay [6] and in assay [7] was inactive. Besides, the compound was classed as inactive in assay [9] and in assay [10]. Besides, the half-maximal activity concentration (AC50) in assay [5] was 1.08 µM (active).
Consider `CCOP(=S)(OCC)O/N=C(\C#N)c1ccccc1`, for which the compound was called inactive in assay [1], in assay [2], in [3], in assay [6], in assay [8] and in assay [9]. Further, the outcome in assay [10] was inactive. The AC50 was 0.657 µM (active) in assay [5], 42.3 µM (active) in assay [11] and 31.6 µM (active) in assay [7].
Take `COC(F)(C(F)(F)C(F)(F)F)C(F)(C(F)(F)F)C(F)(F)F` (centres undefined): the outcome in assay [1], in assay [2], in [3], in assay [4], in assay [5] and in [6] was inactive. For the same compound, the compound was called inactive in assay [7], in assay [8], in assay [9] and in assay [10].
Regarding `CC(C)=CC1C(C(=O)OCc2cccc(Oc3ccccc3)c2)C1(C)C` (centres undefined), the outcome in [1], in assay [2], in [3], in [5], in assay [11] and in [6] was inactive. Further, the compound was classed as inactive in [7], in assay [9] and in [10].
On to `CCCCCCCCCCCCCCC(Br)C(=O)O` (centres undefined), for which the call in assay [1], in assay [3], in assay [5], in [7] and in assay [10] was inactive. Also, the half-maximal activity concentration (AC50) in assay [2] is 179 µM (active); in assay [11], 173 µM (active); in [6] it was 100 µM (active); in assay [8] it was 26.9 µM (active); in [9], 108 µM (active).
As to `O=C(O)c1cc(I)cc(I)c1I`, the compound was called inactive in assay [1], in assay [2], in [3], in assay [4], in [7] and in assay [8]. For the same compound, the compound was classed as inactive in assay [9] and in [10]. Moreover, the AC50 in assay [5] is 40.8 µM (active).
Turning to `CCCCCCCCCCCCBr`, the outcome in [1], in assay [2], in assay [3], in [5], in assay [11] and in [7] was inactive. For the same compound, the compound was classed as inactive in [8], in [9] and in assay [10].
In the case of `C[C@]12CC[C@@H](O)C[C@@H]1CC[C@@H]1[C@@H]2CC[C@]2(C)C(=O)CC[C@@H]12`, the compound was called inactive in assay [1], in [2], in assay [3], in assay [5], in assay [11] and in [6]. Further, the compound was classed as inactive in [7], in [8] and in [10].
In the case of `CCCCS(=O)(=O)Cl`, the result in [1], in assay [2], in assay [3], in assay [5], in assay [11] and in assay [6] was inactive. For the same compound, the compound was classed as inactive in assay [7], in assay [8], in assay [9] and in assay [10].
On to `CCCCCCCCCCCCN(C)C`, for which the compound was called inactive in [1], in assay [2], in [5], in [11], in assay [7] and in assay [9]. Besides, the half-maximal activity concentration (AC50) in [3] is 33.4 µM (active); in assay [8], 57.4 µM (active); in assay [10] it was 7.96 µM (active).
In the case of `C=CC(=O)OCC(COC(=O)C=C)(COC(=O)C=C)COC(=O)C=C`, the compound was classed as inactive in assay [1], in assay [5], in assay [7], in assay [8] and in assay [9]. Besides, the AC50 in assay [3] is 8.92 µM (active); in assay [4], 3.12 µM (active); in assay [11] it was 33.4 µM (active); in assay [10], 7.14 µM (active).
With `[F][Sn]([c]1ccccc1)([c]1ccccc1)[c]1ccccc1`, the half-maximal activity concentration (AC50) in assay [1] is 0.321 µM (active); in [3] it was 0.334 µM (active); in [4] it was 0.528 µM (active); in [5], 0.329 µM (active); in [10], 0.593 µM (active). The outcome in [11], in assay [7], in assay [8] and in assay [9] was inactive.
`CC(C)CC(C)(c1ccc(O)cc1)c1ccc(O)cc1`: the compound was classed as inactive in [1], in assay [3], in assay [5], in [6], in [7] and in assay [8]. The compound was classed as inactive in assay [9] and in [10]. Further, the concentration at half-maximal activity (AC50) in assay [4] and in assay [11] was 11.1 µM (active) in each case.
